Results filed as inconclusive are left out. The source made the active and inactive calls. How the source made its calls, unless noted: active means hit-call score of the fitted dose curve at least 0.9, where 1 is the maximum; inactive means score below 0.9.
Experiments:
[1] = TOX21_p53_BLA_p2_viability: Viability Assessment in the Tox21 HCT-116 p53 Agonism Beta-lactamase Assay, Phase 2 (AID 2283591; active means hit-call score of the fitted dose curve at least 0.9, where 1 is the maximum;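 further: compound exposure lasted 16 h at 37 °C; actives lower the ATP signal meaning cytotoxicity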)
Summary of the method: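 HCT-116 p53-bla cells (4000/well) rested 5 h at 37C, then received compounds in DMSO (217-fold dilution) for 16 h at 37C, 5% CO2. After the CCF4 read, CellTiter-Glo was added; ATP luminescence was read after 30 min at room temperature.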

[2] = biological target: Cellular tumor antigen p53 (Homo sapiens) (UniProt P04637); test: TOX21_p53_BLA_p2_ratio: Tox21 HCT-116 p53 Agonism Beta-lactamase Assay, Ratio, Phase 2 (AID 2283592; active means hit-call score of the fitted dose curve at least 0.9, where 1 is the maximum)
Summary of the method: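 HCT116 p53-bla; 4000 cells/well; 5 h pre-incubation; cpd in DMSO, 217-fold dilution; 16 h 37C/5% CO2; CCF4-AM 2 h RT; Ex 405, Em 460/530 ratio; DMSO = baseline; positive fitting direction.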

[3] = TOX21_p53_BLA_p3_viability: Viability Assessment in the Tox21 HCT-116 p53 Agonism Beta-lactamase Assay, Phase 3 (AID 2283593; active means hit-call score of the fitted dose curve at least 0.9, where 1 is the maximum;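 further: cells exposed to compound for 16 h before reading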)
Summary of the method: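 HCT-116 cells (4000/well) rested 5 h at 37C, then got DMSO compounds by pin tool (217-fold dilution) for 16 h at 37C, 5% CO2. After the bla read, CellTiter-Glo was added and luminescence read at 30 min, room temperature.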

[4] = biological target: Cellular tumor antigen p53 (Homo sapiens) (UniProt P04637); test: TOX21_p53_BLA_p3_ratio: Tox21 HCT-116 p53 Agonism Beta-lactamase Assay, Ratio, Phase 3 (AID 2283596; active means hit-call score of the fitted dose curve at least 0.9, where 1 is the maximum)
Summary of the method: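 HCT116 p53-bla cells (4000/well) given compound in DMSO (217-fold dilution) after 5 h, incubated 16 h at 37C. CCF4-AM substrate 2 h at room temperature; 460/530 nm emission ratio, gain fitted against DMSO.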

[5] = TOX21_p53_BLA_p4_viability: Viability Assessment in the Tox21 HCT-116 p53 Agonism Beta-lactamase Assay, Phase 4 (AID 2283597; active means hit-call score of the fitted dose curve at least 0.9, where 1 is the maximum;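 further: hits lower the luminescence signal meaning cytotoxicity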)
Summary of the method: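 Cells plated, 5 h pre-incubation; DMSO compounds pinned (217-fold dilution); 16 h, 37C/5% CO2; CCF4-AM 2 h RT; CellTiter-Glo 30 min RT; luminescence read.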

[6] = biological target: Cellular tumor antigen p53 (Homo sapiens) (UniProt P04637); test: TOX21_p53_BLA_p5_ratio: Tox21 HCT-116 p53 Agonism Beta-lactamase Assay, Ratio, Phase 5 (AID 2283599; active means hit-call score of the fitted dose curve at least 0.9, where 1 is the maximum)
Summary of the method: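 HCT-116 cells carrying a p53-inducible beta-lactamase reporter were seeded at 4000 cells/well and dosed after 5 h with compound in DMSO (217-fold dilution). After 16 h at 37C, CCF4-AM substrate was added for 2 h, and the 460/530 nm emission ratio was scored as gain-of-signal versus DMSO.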

[7] = TOX21_p53_BLA_p5_viability: Viability Assessment in the Tox21 HCT-116 p53 Agonism Beta-lactamase Assay, Phase 5 (AID 2283600; active means hit-call score of the fitted dose curve at least 0.9, where 1 is the maximum)
Summary of the method: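 4000 cells/well; 5 h pre-incubation; DMSO compounds pin-transferred, 217-fold dilution; 16 h, 37C/5% CO2; CCF4-AM 2 h RT; CellTiter-Glo 30 min RT; luminescence.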

[8] = CCTE_Shafer_MEA_dev_firing_rate_mean: CCTE's Neural Network Formation Assay for Mean Firing Rate, Shafer Lab (AID 2284031)
Summary of the method: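 Rat primary cortical neurons were seeded on multielectrode arrays and treated from plating through day 12, with redosing at each feed. Spontaneous spiking was recorded four times; mean firing rate AUC was fitted downward against DMSO.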

[9] = CCTE_Shafer_MEA_dev_per_burst_spike_percent: CCTE's Neural Network Formation Assay for Percent of Spikes in a Burst, Shafer Lab (AID 2284032)
Summary of the method: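 Rat primary cortical neurons on 16-electrode MEA wells, dosed from plating day 0 for 12 days with renewal on DIV 5 and 9; spikes-in-bursts percentage averaged over bursting electrodes, collapsed as AUC across days 5, 7, 9, 12; loss direction versus DMSO.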

[10] = CCTE_Shafer_MEA_dev_burst_rate: CCTE's Neural Network Formation Assay for Burst Rate, Shafer Lab (AID 2284042)
Summary of the method: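 Cells plated, treated day 0; recorded DIV 5, 7, 9, 12; fed and re-treated DIV 5, 9. Endpoint: bursts per recording time, active-electrode well mean, trapezoidal AUC, fitted in decreasing direction against DMSO baseline.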

[11] = CCTE_Shafer_MEA_dev_per_burst_interspike_interval: CCTE's Neural Network Formation Assay for Burst Interspike Interval, Shafer Lab (AID 2284044);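 further: mean spike spacing inside bursts as AUC over recordings on days 5 7 9 12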
Summary of the method: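 Neurons from rat cortex plated onto PEI-coated MEA wells with laminin […] at 1.5 x 10^5 cells/well, then treated from day 0. Media and compound fully replaced on DIV 5 and 9. Extracellular spontaneous firing recorded four times; interspike interval per burst summarised as AUC.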

[12] = CCTE_Shafer_MEA_dev_burst_duration_mean: CCTE's Neural Network Formation Assay for Mean Burst Duration, Shafer Lab (AID 2284045)
Summary of the method: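 Primary rat cortical neurons on PEI-coated 16-electrode MEA wells, exposed from plating through day 12 with compound renewed at DIV 5 and 9; spontaneous activity recorded days 5, 7, 9, 12. Well-mean burst duration collapsed as trapezoidal AUC, fitted for loss versus DMSO.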

[13] = CCTE_Shafer_MEA_dev_interburst_interval_mean: CCTE's Neural Network Formation Assay for Mean Interburst Interval, Shafer Lab (AID 2284046);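 further: well-mean interburst interval of bursting electrodes as AUC over four recording days; curve fitted for decrease in interburst interval relative to DMSO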
Summary of the method: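 Developing rat cortical networks on 48-well MEAs receive compound from the day of plating. Burst intervals from each active electrode are averaged per well, and AUC over the recording days is fitted in the negative direction against DMSO.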

[14] = CCTE_Shafer_MEA_dev_inter_network_spike_interval_mean: CCTE's Neural Network Formation Assay for Mean Inter-network Spike Interval, Shafer Lab (AID 2284047)
Summary of the method: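 Rat cortical cultures, 1.5 x 10^5 cells/well on 48-well MEA plates; continuous exposure days 0–12, medium and compound refreshed DIV 5, 9. Mean time between consecutive network-spike peaks; AUC across DIV 5/7/9/12; DMSO baseline, negative fitting direction.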

[15] = CCTE_Shafer_MEA_dev_network_spike_number: CCTE's Neural Network Formation Assay for Number of Network Spikes, Shafer Lab (AID 2284048);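 further: synchronized bursts across electrodes counted on days 5 7 9 12 and integrated as AUC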
Summary of the method: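 Primary rat cortical neurons were seeded at 1.5 x 10^5 cells/well on PEI-coated 16-electrode MEA wells with laminin, exposed from plating day 0, compound renewed at DIV 5 and 9. Network spikes were recorded on days 5, 7, 9, 12 and summarized as trapezoidal AUC versus DMSO.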

[16] = CCTE_Shafer_MEA_dev_network_spike_peak: CCTE's Neural Network Formation Assay for Mean Number of Electrodes in Network Spike, Shafer Lab (AID 2284049)
Summary of the method: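 Continuous 12-day exposure of rat cortical cultures, starting at plating, on MEA plates. Endpoint: electrodes participating in network-spike peaks, AUC across DIV 5–12, DMSO as negative control.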

[17] = CCTE_Shafer_MEA_dev_spike_duration_mean: CCTE's Neural Network Formation Assay for Mean Spike Duration, Shafer Lab (AID 2284051);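 further: mean network spike duration pooled as area under curve over DIV 5 to 12 recordings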
Summary of the method: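 Readout is the average length of network spikes, clustered firing across electrodes, summed over DIV 5, 7, 9 and 12 as area under the curve. Neurons from rat cortex developed networks on MEA plates under continuous 12-day exposure.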

[18] = CCTE_Shafer_MEA_dev_network_spike_duration_std: CCTE's Neural Network Formation Assay for Standard Deviation of Network Spike Duration, Shafer Lab (AID 2284052);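 further: area under curve of spike duration SD across recording days 5 to 12; hits are decreases in network spike duration SD versus DMSO vehicle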
Summary of the method: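 Read-out is the trapezoidal area-under-the-curve across recordings made on days 5, 7, 9 and 12, fitted in the negative direction against DMSO baseline. Neurons were primary rat cortical cells treated from day 0, with treatment renewed at each feed.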

[19] = CCTE_Shafer_MEA_dev_per_network_spike_spike_number_mean: CCTE's Neural Network Formation Assay for Mean Number of Spikes in a Network Spike, Shafer Lab (AID 2284053)
Summary of the method: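 Continuous twelve-day exposure of developing rat cortical networks grown over 16 microelectrodes per well; spontaneous firing is captured at four time points, and the per-network-spike spike number is integrated over development by trapezoidal AUC.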

[20] = CCTE_Shafer_MEA_dev_per_network_spike_spike_percent: CCTE's Neural Network Formation Assay for Percent of Spikes in a Network Spike, Shafer Lab (AID 2284054)
Summary of the method: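 Primary rat cortical neurons on 16-electrode MEA wells (PEI-coated, laminin at plating), exposed from day 0 with renewal at DIV 5 and 9; spikes within 0.05 s of network-spike peaks over total spikes, AUC across days 5, 7, 9, 12.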

[21] = CCTE_Shafer_MEA_dev_LDH: CCTE's Lactate Dehydrogenase Assay for Cytotoxicity in the Neural Network Formation Assay, Shafer Lab (AID 2284068; active means hit-call score of the fitted dose curve at least 0.9, where 1 is the maximum;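 further: exposure for twelve days from plating with re-dosing on DIV 5 and 9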)
Summary of the method: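 Cytotoxicity companion to network-formation recordings: rat cortical neurons received compound over 12 days of development, re-dosed at DIV 5 and 9 feeds. Viability was inferred from LDH enzyme activity relative to DMSO.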

[22] = CCTE_Shafer_MEA_dev_mutual_information_norm: CCTE's Neural Network Formation Assay for Mutual Information Normalization, Shafer Lab (AID 2284091)
Summary of the method: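 Rat cortical cultures, 48-well MEA, continuous exposure DIV 0–12 with full media/compound change DIV 5 and 9. Readout: inter-electrode mutual information, AxIS adaptive spike detection; AUC across DIV 5/7/9/12 recordings; DMSO baseline, negative fitting direction.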

[23] = CCTE_Shafer_MEA_dev_correlation_coefficient_mean: CCTE's Neural Network Formation Assay for Mean Correlation Coefficient, Shafer Lab (AID 2284093)
Summary of the method: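 Read-out: well-mean correlation coefficient of spike trains between electrode pairs, collapsed over four recording days as trapezoidal area-under-the-curve. Developing rat cortical neuron networks grown on MEAs received test chemical continuously from plating.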

Measured: outcome

Chain of Cellular tumor antigen p53 (Homo sapiens) (P04637 whole entry, looked up): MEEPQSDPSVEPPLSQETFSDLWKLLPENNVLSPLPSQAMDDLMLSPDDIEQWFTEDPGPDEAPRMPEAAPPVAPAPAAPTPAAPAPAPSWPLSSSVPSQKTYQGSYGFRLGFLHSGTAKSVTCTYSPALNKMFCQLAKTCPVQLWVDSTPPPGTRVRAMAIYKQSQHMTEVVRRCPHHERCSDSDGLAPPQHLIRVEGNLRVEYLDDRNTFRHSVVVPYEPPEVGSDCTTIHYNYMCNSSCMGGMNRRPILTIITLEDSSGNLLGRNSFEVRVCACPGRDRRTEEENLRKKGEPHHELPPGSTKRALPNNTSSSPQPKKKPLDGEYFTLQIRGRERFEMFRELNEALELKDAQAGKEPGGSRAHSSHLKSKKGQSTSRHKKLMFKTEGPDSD

CCC1(c2ccccc2)C(=O)NC(=O)NC1=O
inactive: all assays above
